Assay results taken from PubChem BioAssay (NCI).
This is part of a sample that, as a whole, favours compounds with a hit. Of some 79,000 tested, about 15% had one in any assay. Activity calls are given as the source filed them. Cut-off read from the data, not from the text of the source: active = growth inhibition above about 70%; inactive = the rest.

Legend:
[1] = NCI Yeast Anticancer Drug Screen. Data for the rad52 strain (AID 147);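 note: 0% = growth of vehicle-treated control cultures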; conditions: S. cerevisiae rad52 mutant growth inhibition, hits give high values
In short: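 Inhibition of yeast growth, referenced to vehicle controls, was the measured output for a strain with defective DNA damage repair.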

[2] = NCI Yeast Anticancer Drug Screen. Data for the wt1 strain (AID 149);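 note: 0% = growth of vehicle-treated wt1 cultures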; conditions: S. cerevisiae wt1 strain (SPY 50644) growth inhibition, hits give high values
In short: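 wt1 strain grown with compound or vehicle; inhibition taken from the growth difference.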

[3] = NCI Yeast Anticancer Drug Screen. Data for the rad50EPP+ strain (AID 151);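 note: 0% = growth of vehicle-treated control cultures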; conditions: S. cerevisiae rad50 mutant strain, hits give high values
In short: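 Genetically defined yeast (rad50EPP+, DNA damage repair alteration) is grown with compound, and inhibition of growth is expressed relative to vehicle-treated controls.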

[4] = NCI Yeast Anticancer Drug Screen. Data for the rad50 strain (AID 155);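 note: 0% = growth of vehicle-only cultures of the same strain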; conditions: S. cerevisiae rad50 strain growth inhibition, hits give high values
In short: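 DNA repair mutant yeast, compound exposure, growth read-out; inhibition is taken relative to vehicle.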

[5] = NCI Yeast Anticancer Drug Screen. Data for the mec2-1 strain (AID 157); conditions: S. cerevisiae mec2-1 strain, hits give high values
In short: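 Each compound was tested on mec2-1 yeast, a strain altered in DNA damage repair or cell cycle control. Growth inhibition is reported relative to vehicle.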

[6] = NCI Yeast Anticancer Drug Screen. Data for the rad14 strain (AID 159);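 note: 0% = growth of vehicle-treated control cultures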; conditions: S. cerevisiae rad14 strain growth inhibition, hits give high values
In short: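 DNA repair-defective yeast, compound-exposed; % growth inhibition derived by comparison with vehicle-treated controls.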

[7] = NCI Yeast Anticancer Drug Screen. Data for the sgs1 mgt1 strain (AID 161);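 note: 0% = growth of cultures given vehicle only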; conditions: S. cerevisiae sgs1 mgt1 strain, hits give high values
In short: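 Test agents were incubated with a DNA-repair-mutant yeast strain. Growth was then read and compared against vehicle-treated controls.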

[8] = NCI Yeast Anticancer Drug Screen. Data for the CLN2oe strain (AID 163);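 note: 0% = growth of vehicle-only control cultures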; conditions: S. cerevisiae CLN2oe strain, hits give high values
In short: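 First, the altered yeast strain was treated with each compound; second, its growth was measured; finally, inhibition was derived by comparison with vehicle controls.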

[9] = NCI Yeast Anticancer Drug Screen. Data for the cln2 rad14 strain (AID 165);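 note: 0% = growth equal to vehicle treated cultures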; conditions: S. cerevisiae cln2 rad14 strain, hits give high values
In short: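 Test compounds were added to cln2 rad14 yeast cultures; inhibition of growth was then determined by comparison with vehicle treatment.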

[10] = NCI Yeast Anticancer Drug Screen. Data for the bub3 strain (AID 167); conditions: S. cerevisiae bub3 mutant strain, hits give high values
In short: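 In this screen, a yeast mutant lacking normal mitotic checkpoint function is challenged with compound. Relative growth versus vehicle gives the inhibition value.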

[11] = NCI Yeast Anticancer Drug Screen. Data for the wt2 strain (AID 169);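 note: 0% = growth of vehicle-treated yeast cultures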; conditions: S. cerevisiae wt2 strain growth inhibition, hits give high values
In short: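 The panel's yeast strains carry defined changes in DNA repair or cell cycle genes. Each strain is grown with compound, and growth loss is scored relative to vehicle.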

[12] = NCI Yeast Anticancer Drug Screen. Data for the sgs1 strain (AID 173);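 note: 0% = growth of vehicle-only control cultures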; conditions: S. cerevisiae sgs1 mutant, hits give high values
In short: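 Vehicle-treated cultures served as reference for growth inhibition of a yeast strain altered in DNA damage repair or cell cycle control after compound exposure.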

[13] = NCI Yeast Anticancer Drug Screen. Data for the mlh1 rad18 strain (AID 175); conditions: S. cerevisiae mlh1 rad18 strain growth inhibition, hits give high values
In short: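 Inhibition values reflect reduced growth of mutant yeast versus vehicle-treated controls following compound exposure; the mutations affect DNA damage repair.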

[14] = NCI Yeast Anticancer Drug Screen. Data for the rad18 strain (AID 177); conditions: S. cerevisiae rad18 mutant growth inhibition, hits give high values
In short: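 Steps: expose repair-mutant yeast to compound; measure growth; express as inhibition relative to vehicle control.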

[15] = at 5.0 µM (retest, dose inferred, filed as 0.5)
[16] = at 50.0 µM (retest, dose inferred, filed as 5.0)

Measured: growth inhibition

CC(=O)c1ccc(NCN2C(=O)c3ccccc3C2=O)cc1
active: [1]; at 33.0 µM 84% | [1]; at 100.0 µM 92% | [2]; at 100.0 µM 89% | [3]; at 33.0 µM 70% | [3]; at 100.0 µM 90% | [4]; at 33.0 µM 85% | [4]; [16] 99% | [4]; at 50.0 µM 82.7% | [4]; at 100.0 µM 89% | [5]; at 33.0 µM 81% | [5]; [16] 99% | [5]; at 50.0 µM 84.5% | [5]; at 100.0 µM 91% | [6]; at 100.0 µM 93% | [8]; at 100.0 µM 82% | [10]; at 33.0 µM 79% | [10]; at 100.0 µM 91% | [11]; at 100.0 µM 89% | [12]; at 33.0 µM 73% | [12]; at 100.0 µM 86% | [13]; [16] 99% | [13]; at 50.0 µM 85.8% | [14]; at 33.0 µM 90% | [14]; at 100.0 µM 92%
inactive: [1]; at 1.2 µM -31% | [1]; at 3.7 µM -8% | [1]; at 11.0 µM 28% | [2]; at 1.2 µM -51% | [2]; at 3.7 µM -41% | [2]; at 11.0 µM -36% | [2]; at 33.0 µM 66% | [3]; at 1.2 µM -17% | [3]; at 3.7 µM -32% | [3]; at 11.0 µM 6% | [4]; at 1.2 µM -20% | [4]; at 3.7 µM -12% | [4]; [15] 42% | [4]; at 11.0 µM 55% | [5]; at 1.2 µM -8% | [5]; at 3.7 µM -30% | [5]; [15] 51% | [5]; at 11.0 µM 16% | [6]; at 1.2 µM -50% | [6]; at 3.7 µM -39% | [6]; at 11.0 µM -19% | [6]; at 33.0 µM 66% | [7]; [15] 7% | [7]; [16] 25% | [8]; at 1.2 µM -19% | [8]; at 3.7 µM -32% | [8]; at 11.0 µM -31% | [8]; at 33.0 µM 53% | [9]; [15] 48% | [9]; [16] 35% | [10]; at 1.2 µM -15% | [10]; at 3.7 µM -2% | [10]; [15] 34% | [10]; at 11.0 µM 22% | [10]; [16] 42% | [11]; at 1.2 µM -49% | [11]; at 3.7 µM -36% | [11]; at 11.0 µM -15% | [11]; at 33.0 µM 64% | [12]; at 1.2 µM -25% | [12]; at 3.7 µM -28% | [12]; at 11.0 µM -13% | [13]; [15] 36% | [14]; at 1.2 µM -36% | [14]; at 3.7 µM -21% | [14]; at 11.0 µM 47%
